The whole screen tested about 1,200 compounds, of which about 290 (24%) were called active. Not shown: some 3% with an inconclusive outcome. Only a sample is shown. Potency and affinity values are given separately. Values without a mark were called inactive.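 The calls were made as follows: active = compounds lowering cell viability signal with fitted half-maximal concentration at most ten times their highest tested concentration; inconclusive = flat fit with 30 to 70% signal loss, or poor fit; inactive = the rest.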
Test: HEK293T cell viability reduction, dose response, cytotoxicity control for LMP1 NF-kB inhibitor project, CellTiter-Glo luminescence, cherry-picks (AID 504861)
Conditions: CellTiter-Glo ATP luminescence, 48 h; series mostly up to 26 µM; activity change, negative = cytotoxicity: at the top concentration

SMILES | activity change, negative = cytotoxicity [%]
CCN(CC(=O)Nc1ccc(NC(C)=O)cc1)C(=O)c1cccnc1Sc1ccc(C)c(C)c1 | 3.97
Cc1ccccc1C(=O)NC(=S)Nc1ccc(N2CCN(C(=O)c3ccccc3)CC2)cc1 | -0.757
Cc1ccc(CNC(=O)C(=O)NCC2OCCN2S(=O)(=O)c2ccc(Cl)cc2)cc1 (stereo unspecified) | 12.9
CN1CCN(/N=C/c2ccc(N(c3ccccc3)c3ccccc3)cc2)CC1 | -5.7
O=[N+]([O-])c1ccc(O)c(/C=N/Nc2ncnc3c2cnn3-c2ccccc2)c1 | 13
COc1cccc(/C=N/Nc2ncnc(N)c2[N+](=O)[O-])c1OC | 4.22
Cc1cc(C(=O)COc2cccnc2[N+](=O)[O-])c(C)n1-c1ccccc1F | -9.11
Cc1ccsc1-c1nc(CSCC(=O)N2CCN(c3ccccc3)CC2)c(C)o1 | -11.5
Oc1c(N=NC(=S)Nc2ccccc2F)c2ccccc2n1Cc1ccc(F)cc1 | -7.28
COc1ccc(Cn2c(SCc3cc(C)ccc3C)nc3cc(OC)c(OC)cc3c2=N)cc1 | 3.5
COc1ccc(-c2cn3nc4c(nc3n2)CCCC4)cc1 | 5.52
CCOC(=O)C1=C(C)NC(C)=C(C(=O)OCC)C1C(=O)OCC(=O)N(C)C1CCS(=O)(=O)C1 (stereo unspecified) | 15.2
O=C(CCCN1C(=O)/C(=C/c2ccccc2Cl)SC1=S)NNC(=O)c1ccccc1Cl | 4.78
Cc1cc(C(=O)CSc2nnc(-c3cccs3)o2)c(C)n1-c1ccccc1 | 1.11
O=C(O)CN1C(=O)/C(=C\c2ccccc2OCc2ccc(Cl)cc2Cl)SC1=S | 5.71
O=c1c2cnn(-c3ccccc3)c2nc(-c2cccs2)n1-c1ccc(Br)cc1 | 1.27
COc1ccc(N2CCN(CCNC(=O)CCCn3c(=O)[nH]c4cc(Cl)ccc4c3=O)CC2)cc1 | 5.79
COc1cc(C(=S)N2CCOCC2)cc(OC)c1OC(=O)c1ccc(F)cc1 | 2.77
COc1ccc(NC(=O)c2ccc(-c3ccccc3)cc2)cc1S(=O)(=O)N1CCOCC1 | 0.12
CC(C)CCNC(=O)C1CCN(S(=O)(=O)c2ccc3c(c2)CC(C)N3C(=O)C2CC2)CC1 (stereo unspecified) | -4.11
COc1ccc(OC)c(S(=O)(=O)NC(C)CCc2ccccc2)c1 (stereo unspecified) | -3.46
COc1ccc(C(=O)CSc2nnc(Cc3ccccc3)o2)cc1 | -0.444
Cc1ccc(-c2nc3cccnc3o2)cc1NC(=O)COc1ccc(C(C)(C)C)cc1 | -1.19
CCc1ccc(C(=O)COC(=O)c2cccc(N3C(=O)c4c(C)nc5ccccc5c4C3=O)c2)cc1 | 17.6
CCOC(=O)Cc1csc(N/N=C\c2ccc(N(C)C)cc2)n1 | -1.39
O=C(OCc1ccccc1F)c1cc2ccccc2cc1O | -1.01

SMILES | activity change, negative = cytotoxicity [%]
Cc1cc(OCC(=O)Nc2cnn(CCCC(=O)O)c2)ccc1Cl | 13.2
C=CCn1c(SCc2ccc3nonc3c2)nnc1-c1cccs1 | 1.17
CCOC(=O)c1sc(NC(=O)CNCc2ccccn2)c(C(=O)OCC)c1C | -5.06
Cc1ccc(-n2ccc(=O)c(C(=O)Nc3ccc(S(=O)(=O)N4CCOCC4)cc3)n2)cc1 | 0.296
Cc1ccnc(NC(=O)c2sc3ccccc3c2Cl)c1 | 6.79
Oc1c(N=NC(=S)Nc2ccccc2F)c2ccccc2n1Cc1ccccc1 | -0.998
Cc1ccc(S(=O)(=O)NC(CC(C)C)C(=O)NCC(c2ccco2)N2CCCCC2)cc1 (stereo unspecified) | -0.283
CCCCCn1c(N2CCOCC2)nc2c1c(=O)n(CC(N)=O)c(=O)n2C | 8.7
O=C(NCCOc1ccccc1)c1ccc2c(c1)OCO2 | -2.16
C(=Cc1nc2ccccc2o1)c1ccc2c(c1)OCO2 | 2.36
Cc1cc(C)c(OCCn2ccnc2)c(C)c1 | -0.473
COc1ccc2oc(C(=O)NCCc3ccccc3)c(C)c2c1 | -1.74
COc1ccc(-c2nnc(NC(=O)c3ccc(S(=O)(=O)N4CCCc5ccccc54)cc3)o2)cc1 | 4.47
O=C1N[C@@H](Cc2c[nH]c3ccccc23)COC(=O)[C@H](Cc2ccc(F)cc2)C/C=C\C[C@H]1CC(=O)N(CCO)Cc1ccccc1 | -1.61
Cc1sc2ncnc(N3CCC(C(=O)Nc4ccccc4C(C)(C)C)CC3)c2c1C | -1.53
Cc1sc2ncn(CC(=O)N3CCC(C(N)=O)CC3)c(=O)c2c1S(=O)(=O)N1CCOCC1 | 10.7
O=c1oc2ccccc2c(O)c1/C=N/c1ccccn1 | 10.1
CC1(C)Cc2nc3sc4c(SCC(=O)O)ncnc4c3cc2CO1 | 5.57
COc1ccc(C(=O)N2CC(=O)Nc3ccccc32)cc1S(=O)(=O)N1CCCC1 | 17.4
CCOc1ccc(S(=O)(=O)N2CCC(C(=O)NCCc3ccc(S(N)(=O)=O)cc3)CC2)cc1 | 9.59
CCOc1ccc(NC(=S)N=Nc2c(O)[nH]c3ccccc23)cc1 | -3.24
CSc1oc(-c2ccc(F)cc2)nc1S(=O)(=O)c1ccc(F)cc1 | 5.8
O=C(CN1C(=O)C2C3C=CC(C3)C2C1=O)NCCC1=CCCCC1 (stereo unspecified) | 22
O=C(Cc1ccc(Cl)cc1)NCC(=O)N1CCCCC1 | 6.35
CCCCN1C2CCCC1CC(NC(=O)C1CCCCC1)C2 (stereo unspecified) | 7.49
